Measurements: PubChem BioAssay (NCI)
This is part of a sample that, as a whole, favours compounds with a hit. Of some 83,000 tested, about 20% had one in any assay.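 Cells were grown in 96-well plates and exposed to the test compound at a single concentration for 48 hours; results are reported as percent growth, with values below 10 considered active.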 Unmarked numbers belong to inactive results. Calls of active or inactive are those of the source.

Key:
Assay in all cases: NCI-60 one-dose screen, 48 h (100 = growth as untreated, 0 = no growth, -100 = all killed)
Details in all cases: 10 µM unless noted
SR leukemia = test system: SR leukemia
RPMI-8226 leukemia = test system: RPMI-8226 leukemia
OVCAR-8 ovarian = test system: OVCAR-8 ovarian
OVCAR-5 ovarian = test system: OVCAR-5 ovarian
OVCAR-4 ovarian = test system: OVCAR-4 ovarian
SK-OV-3 ovarian = test system: SK-OV-3 ovarian
IGROV1 ovarian = test system: IGROV1 ovarian
OVCAR-3 ovarian = test system: OVCAR-3 ovarian
HS 578T breast = test system: HS 578T breast
NCI/ADR-RES ovarian = test system: NCI/ADR-RES ovarian
T-47D breast = test system: T-47D breast
BT-549 breast = test system: BT-549 breast
MDA-MB-435 melanoma = test system: MDA-MB-435 melanoma
SW-620 colon = test system: SW-620 colon
MCF7 breast = test system: MCF7 breast
HCT-116 colon = test system: HCT-116 colon
HCC-2998 colon = test system: HCC-2998 colon
KM12 colon = test system: KM12 colon
MDA-MB-468 breast = test system: MDA-MB-468 breast

Row | Structure (SMILES) | growth (SR leukemia) | growth (RPMI-8226 leukemia) | growth (OVCAR-8 ovarian) | growth (OVCAR-5 ovarian) | growth (OVCAR-4 ovarian) | growth (SK-OV-3 ovarian) | growth (IGROV1 ovarian) | growth (OVCAR-3 ovarian) | growth (HS 578T breast) | growth (NCI/ADR-RES ovarian) | growth (T-47D breast) | growth (BT-549 breast) | growth (MDA-MB-435 melanoma) | growth (SW-620 colon) | growth (MCF7 breast) | growth (HCT-116 colon) | growth (HCC-2998 colon) | growth (KM12 colon) | growth (MDA-MB-468 breast)
1 | O=C1Nc2ccccc2/C1=C\c1ccc(OCC(=O)c2ccc(Br)cc2)cc1 | 36.3% | 49.2% | 69.6% | 93.2% | 58.2% | 101% | 78.3% | 77.5% | 84.5% | 47.8% | 46.9% | 56.6% | 70.5% | 78.1% | 27.4% | 55.4% | 85.1% | 77.3% | 52.4%
2 | COc1ccc(NC(=O)N/N=C/c2c[nH]c3ccccc23)cc1 | 23.4% | 24.9% | 20.5% | 37.4% | 69.9% | 37.5% | 40.8% | -34.1% (active) | 27.1% | 15.3% | 43.3% | 19.1% | -26.1% (active) | 25% | 16.8% | 21.5% | 44.3% | 24.7% | 16.4%
3 | Cc1ccc(C2CC(c3ccc(NC(=O)Nc4ccccc4)cc3)=NN2c2ccc(S(N)(=O)=O)cc2)cc1 (stereo not drawn) | -12.7% (active) | -11.5% (active) | -46.2% (active) | -95.4% (active) | -87.6% (active) | -77.6% (active) | -93.5% (active) | -75.8% (active) | -28.7% (active) | -66.9% (active) | -74.7% (active) | -79.6% (active) | -91.8% (active) | -83.4% (active) | -82.4% (active) | -74.4% (active) | -75.4% (active) | -50% (active) | -93.4% (active)
4 | COc1ccc(N=Nc2c(N)nn3c(N)c(C#N)c(-c4ccc(F)cc4)nc23)cc1 | 78.4% | 50.3% | 29.6% | 95.9% | 50.9% | 43.1% | 76.9% | 103% | 20.6% | 25.1% | 55.7% | 49.3% | 86.2% | 88.6% | 57.1% | 46.4% | 66.7% | 56.7% | 46.7%
5 | O=C1CC(c2ccc(I)cc2)OC2C=Cc3ccccc3C12 (stereo not drawn) | 88.9% | 87.2% | 104% | 115% | 96.7% | 96.7% | 119% | 125% | 104% | 104% | 87.8% | 108% | 97.4% | 103% | 83.3% | 98.9% | 117% | 92.9% | 123%
6 | C/C(=N/O)c1ccc(NC(=O)CSc2nnc(-c3ccc4nc(-c5ccc(Cl)cc5)[nH]c4c3)o2)cc1 | 24% | 54.4% | 1.29% (active) | 118% | 101% | 117% | 102% | 84.7% | 12.7% | 101% | 97.8% | -8.14% (active) | 18.3% | 67.4% | 55.3% | 69% | 128% | 36.4% | 122%
7 | COc1cc(/C=C/C(=O)c2cnn(-c3cc(=O)[nH]c4ccccc34)c2C)cc(OC)c1OC | -3.34% (active) | -11.6% (active) | -18.1% (active) | -3.98% (active) | 39.4% | 9.66% (active) | 6.78% (active) | 8.06% (active) | 35.5% | 42.2% | 10.7% | -4.19% (active) | 21.1% | 24.4% | 10.8% | 5.92% (active) | -1.51% (active) | 4.79% (active) | -35.3% (active)
8 | COC(=O)CSC1=C(C)C(=O)C(OC)=C(OC)C1=O | 57% | 65.6% | 92.2% | 110% | 94.2% | 100% | 106% | 91.8% | 79.2% | 96.6% | 36.2% | 79% | 89.2% | 84.5% | 86.6% | 29.6% | 120% | 93.5% | 52%
9 | Cn1cc(-c2cc(N)n3nc(-c4c[nH]c5ccc(F)cc45)cc3n2)c2cccnc21 | -11.7% (active) | -30.3% (active) | -59.6% (active) | -81.1% (active) | -30% (active) | -56% (active) | -71.4% (active) | -76.1% (active) | -14.6% (active) | -44.7% (active) | -59.7% (active) | -73.6% (active) | -76.6% (active) | -66.4% (active) | -53.8% (active) | -91.4% (active) | -100% (active) | -66% (active) | -92.9% (active)
10 | O=C(Cn1c(-c2ccccc2)nc2ccccc21)N=Nc1c(O)[nH]c2ccc(Br)cc12 | -25.7% (active) | 21.9% | -39.2% (active) | 0.0575% (active) | -62.1% (active) | -47.9% (active) | -41.8% (active) | -22.5% (active) | -28.8% (active) | -55.7% (active) | -59.4% (active) | -53.7% (active) | -32.3% (active) | 11.9% | -18.6% (active) | 1.09% (active) | 0.134% (active) | 15% | -53.4% (active)
11 | Cc1ccc(C(=O)Nc2cc(-c3ccccc3)cc(C(F)(F)F)c2)cc1C#Cc1cnc2cccnn12 | 44.8% | 36.9% | 75.3% | 85.3% | 49% | 123% | 93.1% | 95.5% | 85.3% | 63.2% | 42.3% | 139% | 45.3% | 66.7% | 39.9% | 32.2% | 85.3% | 41.9% | 62.9%
12 | S=C(Nc1ccccc1)Nc1ccc(OCc2nc3ccc(Cl)cc3[nH]2)cc1 | 25.9% | 66.7% | 87.7% | 109% | 78.3% | 97.1% | 87.9% | 84.9% | 92% | 83.7% | 51.5% | 78.8% | 75.2% | 73% | 24.8% | 77.5% | 104% | 74.7% | 12.1%
